Test systems include T-47D breast; BT-549 breast; MDA-MB-435 melanoma; SW-620 colon; MCF7 breast; HCT-116 colon; HCC-2998 colon; KM12 colon.
Holding throughout (test): NCI-60 one-dose screen, 48 h (100 = growth as untreated, 0 = no growth, -100 = all killed)
Conditions in all cases: 10 µM unless noted

Compounds without any hit were thinned out: in the full panel of roughly 83,000, 20% have a hit.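 Compound tested at a single concentration for 48 hours in 96-well plates; a percent growth value below 10 was scored as active.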 Unmarked numbers belong to inactive results. Calls of active or inactive are those of the source.

For the molecule `CC1=C(C#N)C(=O)NC(C)C1` (stereo not drawn), the growth in the assay on T-47D breast is 91.4%; with BT-549 breast, 101%; in the assay with MDA-MB-435 melanoma, 107%; in the assay on SW-620 colon, 106%; in the assay with MCF7 breast it was 101%; in the assay on HCT-116 colon, 110%. Also, the growth was 79.8% in the assay on HCC-2998 colon and 107% in the assay with KM12 colon.
As for `COc1ccc(N=Cc2c(O)ccc3c2oc2cc(Cl)c(O)c(Cl)c23)cc1`, the growth with T-47D breast is 87.9%; in the assay on BT-549 breast, 53.3%; in the assay with MDA-MB-435 melanoma, 94%; with SW-620 colon it was 99.2%; in the assay with MCF7 breast, 69.6%; in the assay with HCT-116 colon, 91.5%. The growth in the assay on HCC-2998 colon is 88.7%; in the assay on KM12 colon, 104%.
For the molecule `O=C(N/N=C/C=C\c1ccccc1)C(=O)N/N=C/C=C/c1ccccc1`, the growth in the assay with T-47D breast is 100%; in the assay on BT-549 breast, 102%; in the assay with MDA-MB-435 melanoma, 121%; with SW-620 colon it was 106%; with MCF7 breast, 100%; with HCT-116 colon, 104%. In addition, the growth in the assay with HCC-2998 colon and in the assay on KM12 colon was 109% in each case.
Regarding `CC(C)(C)n1cc(-c2ccnc(NCCCNS(=O)(=O)c3ccccc3)c2)c(-c2cccc(O)c2)n1`, the growth in the assay with T-47D breast is 23.8%; in the assay with BT-549 breast, 47.4%; with MDA-MB-435 melanoma, 54.8%; with SW-620 colon, 14.5%; in the assay on MCF7 breast, 25.1%; with HCT-116 colon, 36.8%. Also, the growth with HCC-2998 colon was 18.5%; in the assay with KM12 colon, 26.9%.
Take `COc1cc(/C=C/C(=O)c2cccc(-n3cc(-c4cc(OC)c(OC)c(OC)c4)[nH]c3=O)c2)cc(OC)c1OC`: the growth in the assay on T-47D breast was 8.37% (active); in the assay on BT-549 breast, -2.07% (active); with MDA-MB-435 melanoma, 3.2% (active); with SW-620 colon, -47.2% (active); with MCF7 breast, -5.04% (active); in the assay on HCT-116 colon it was -78.3% (active). In addition, the figures for the growth in the assay with HCC-2998 colon and with KM12 colon were 23.1% and -83.4% (active), respectively.
`O=c1ccn(-c2ncnc3nc[nH]c23)cc1`: the growth with T-47D breast was 84%; in the assay with BT-549 breast, 98.9%; with MDA-MB-435 melanoma it was 102%; in the assay with SW-620 colon, 96%; with MCF7 breast, 88%; in the assay with HCT-116 colon it was 96.5%. For the same molecule, the growth with HCC-2998 colon was 106%; in the assay with KM12 colon, 91.8%.
As for `CC(=O)Nc1scc[n+]1Cc1ccccc1`, the growth in the assay on T-47D breast is 102%; in the assay on BT-549 breast, 103%; in the assay with MDA-MB-435 melanoma it was 110%; in the assay on SW-620 colon, 105%; with MCF7 breast it was 98.4%; in the assay on HCT-116 colon, 102%. Also, the growth in the assay on HCC-2998 colon is 103%; in the assay with KM12 colon, 105%.
For the molecule `O=C(Nc1cccc(-n2cc(-c3ccncc3)c(-c3ccc(Cl)c(O)c3)n2)c1)Nc1cc(C(F)(F)F)cc(C(F)(F)F)c1`, the growth in the assay with T-47D breast is 12.1%; in the assay on BT-549 breast it was -35.9% (active); in the assay on MDA-MB-435 melanoma, -31.1% (active); in the assay on SW-620 colon, 3.32% (active); in the assay on MCF7 breast, 2.71% (active); in the assay on HCT-116 colon it was -59.1% (active). The growth in the assay with HCC-2998 colon was -56.9% (active); in the assay on KM12 colon, -50.3% (active).
As for `COc1cc(C2C3=C(COC3=O)Nc3cc4c(cc32)CCC4)cc2c1OCO2` (stereo not drawn), the growth in the assay on T-47D breast was 64%; in the assay on BT-549 breast, 23.8%; with MDA-MB-435 melanoma, -12.3% (active); in the assay on SW-620 colon, 25.4%; in the assay on MCF7 breast it was 19.1%; in the assay on HCT-116 colon it was 5.73% (active). In addition, the growth in the assay with HCC-2998 colon is 8.29% (active); in the assay with KM12 colon it was 3% (active).
In the case of `COc1ccc(-c2nc(-c3nc4cc(C)c(C)cc4[nH]3)cc3c2[nH]c2ccccc23)cc1`, the growth in the assay on T-47D breast was 52.1%; in the assay on BT-549 breast, 70.9%; in the assay with MDA-MB-435 melanoma, 49.2%; in the assay with SW-620 colon, 77.3%; in the assay with MCF7 breast, 39.1%; in the assay with HCT-116 colon it was 18.1%. Further, the results for the growth in the assay on HCC-2998 colon and in the assay on KM12 colon were 16.6% and 44.2%, respectively.
Turning to `O=C(O)/C=C/C(=O)c1ccc(Cl)cc1`, the growth was 95.5% in the assay with T-47D breast; 98.1% in the assay on BT-549 breast; 121% with MDA-MB-435 melanoma; 108% in the assay on SW-620 colon; 102% with MCF7 breast; 108% with HCT-116 colon. Further, the growth in the assay with HCC-2998 colon is 109%; with KM12 colon, 106%.
With `O=C(c1ccccc1)c1c(/C=C/c2ccccc2)c2ccccc2[nH]c1=O`, the growth was 93.5% in the assay on T-47D breast; 92.4% in the assay with BT-549 breast; 98.2% in the assay on MDA-MB-435 melanoma; 101% with SW-620 colon; 97.3% in the assay on MCF7 breast; 100% in the assay with HCT-116 colon. The growth in the assay with HCC-2998 colon is 111%; in the assay on KM12 colon it was 96%.
For `COc1cc2c(cc1O)CCN1C[C@@H](CC(C)C)[C@@H](O)C[C@@H]21`, the growth with T-47D breast is 91.1%; in the assay on BT-549 breast it was 108%; in the assay on MDA-MB-435 melanoma, 103%; in the assay on SW-620 colon, 102%; with MCF7 breast, 102%; with HCT-116 colon, 101%. Further, the growth is 102% in the assay on HCC-2998 colon and 109% with KM12 colon.
Consider `c1ccc(-c2cn(-c3ccccc3)c(-c3ccccc3)n2)cc1`, for which the growth in the assay on T-47D breast was 67.5%; with BT-549 breast, 72.5%; in the assay with MDA-MB-435 melanoma it was 72.6%; in the assay with SW-620 colon, 23.2%; with MCF7 breast it was -31.1% (active); in the assay with HCT-116 colon, -91.4% (active). Also, the values for the growth in the assay on HCC-2998 colon and with KM12 colon were 92.3% and 11.8%, respectively.
For `NC(=O)CCCN1C/C(=C\c2ccccc2)C(=O)c2ccccc21`, the growth in the assay with T-47D breast was 83.2%; with BT-549 breast, 93.7%; in the assay on MDA-MB-435 melanoma, 101%; in the assay with SW-620 colon, 97.6%; in the assay with MCF7 breast it was 96.7%; with HCT-116 colon it was 101%. Moreover, the growth is 93.8% in the assay with HCC-2998 colon and 101% in the assay with KM12 colon.
Consider `COc1ccc(Nc2nc(N)nc3c2CCN(Cc2ccc(OC)cc2OC)C3=O)cc1`, for which the growth in the assay on T-47D breast was 75.9%; with BT-549 breast, 74.9%; in the assay with MDA-MB-435 melanoma, 79.2%; with SW-620 colon it was 80%; in the assay on MCF7 breast it was 87.7%; in the assay on HCT-116 colon it was 49.9%. The growth in the assay on HCC-2998 colon was 94.2%; with KM12 colon, 85.1%.

The values above are taken from PubChem BioAssay (NCI).
